Composite z-score and z-score data for five molecules are collected here from PubChem BioAssay.

A short description of assay [1]: compounds binding Alexa647 anti-His antibody – biochemical, small-molecule microarray, 635 nm fluorescence, artefact control for SMM control protein annotation, primary screen (AID 1128).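 Note: score merges feature fluorescence with signal-to-noise for each printed compound spot.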 As to conditions: higher = more signal.
Assay [2] relates to Human papillomavirus type 1a E7 protein (residues 1-88). Put plainly: HPV1a E7 small-molecule binders, primary screen, biochemical, small-molecule microarray, residues 1-88, 635 nm (AID 1129). As to conditions: small-molecule microarray binding, fluorescence 635 nm; higher = more signal.
Assay [3] deals with Focal adhesion kinase 1 (Homo sapiens) (UniProt Q05397). Put plainly: PTK2 protein binding on printed compound slides – biochemical, small-molecule microarray, 635/667 nm fluorescence, BSA, DTT, primary screen (AID 1130).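 Note: composite of spot emission at 667 nm and signal to noise over triplicate slides.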 To be noted: 635 nm fluorescence, higher = more signal.
Assay [4] has as its system Fibrinogen (Alexa647-labelled). Put plainly: Alexa647-fibrinogen binding to printed small molecules – biochemical, small-molecule microarray, 635/667 nm fluorescence, artefact control for SMM control-protein annotation, profiling panel (AID 1131).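 Note: z-score merges 667 nm fluorescence with per-spot signal-to-noise over triplicate slides.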 As to conditions: fibrinogen-A647 binding fluorescence, higher = more signal.
For assay [5], the target named is Follistatin (Homo sapiens) (UniProt P19883). As to the kind of experiment: FST protein binding to printed compounds – biochemical, small-molecule microarray, 635/667 nm fluorescence, primary screen (AID 1132). As to conditions: 635 nm fluorescence, higher = more signal.
Assay [6] deals with Fibroblast growth factor 2 (Homo sapiens) (UniProt P09038). As to the kind of experiment: basic fibroblast growth factor binding to printed compounds – biochemical, small-molecule microarray, 635/667 nm fluorescence, primary screen (AID 1133). As to conditions: FGF2, fluorescence 635/667, higher = more signal.
Assay [7] in a line: JC-1 mitochondrial potential readout, lung cancer cells – cell-based, A549, JC-1 fluorescence, basal, 24 h, 100 nL, profiling panel (AID 1138).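 Note: A549 lung adenocarcinoma cells under basal conditions with no added stimulus; test concentration not given here.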 As to conditions: higher = more signal.
Assay [8] deals with Lefty1. As to the kind of experiment: Lefty1 protein binding to printed compounds – biochemical, small-molecule microarray, 635/667 nm fluorescence, primary screen (AID 1139). To be noted: fluorescence 635/667, higher = more signal.
In assay [9] the test system is wheat germ agglutinin (Triticum aestivum), Alexa647-labelled. As to the kind of experiment: Alexa647-WGA lectin binding to printed small molecules – biochemical, small-molecule microarray, 635/667 nm fluorescence, artefact control for SMM control-protein annotation, profiling panel (AID 1140).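 Note: score merges 667 nm feature emission with signal to noise over triplicate slides.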 To be noted: WGA-A647 binding, 635 nm fluorescence, higher = more signal.
Assay [10] has as its target Luciferin 4-monooxygenase (Photinus pyralis) (UniProt P08659). As to the kind of experiment: inhibition of purified Photinus pyralis luciferase – biochemical, luminescence, purified enzyme, 2006 set, primary screen (AID 1141).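 Note: cell-free assay with purified firefly luciferase at 100 ng per well in PBS; test concentration not given here.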 As to conditions: purified firefly luciferase, SteadyGlo luminescence, 30 min; higher = more signal, called active from +8 up or from −8 down.
For assay [11], the system named is Wnt5a (protein binding on small-molecule microarray). As to the kind of experiment: small molecules binding Wnt5a protein – biophysical, small-molecule microarray, 635/667 nm fluorescence, primary screen (AID 1142).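 Note: fluorescence read at 667 nm with signal to noise per printed feature.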 As to conditions: 635 nm fluorescence, higher = more signal.
Assay [12] in a line: ATP-based viability of Huh7 replicon cells – cell-based, CellTiter-Glo luminescence, basal, 48 h, cytotoxicity control for HCV replication inhibitor project, primary screen (AID 1143).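 Note: Huh7 hepatoma cells carrying a hepatitis C replication reporter with no stimulus; test concentration not given here.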 To be noted: higher = more signal, called active from +8 up or from −8 down. In general terms: Replicon systems follow genome replication, usually without infectious particles.
Assay [13] can be described thus: Pseudomonas biofilm growth suppression – PAO1 strain, BacTiter-Glo luminescence, LB-PBS, primary screen (AID 1144). As to conditions: P. aeruginosa PAO1 biofilm, 12 h, higher = more signal.
A short description of assay [14]: basal CRE-LacZ reporter activity in PC12 – cell-based, unstimulated, primary screen (AID 1145). To be noted: no forskolin, luminescence, 4.5 h, higher = more signal, called active from +8 up or from −8 down.
The nature of assay [15]: forskolin-driven CRE-LacZ activity in PC12 – cell-based, CRE-LacZ reporter, forskolin-stimulated, primary screen (AID 1146).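 Note: PC12 cells with 6xCRE LacZ reporter stimulated by forskolin 10 µM; beta-galactosidase reporter signal reflecting CREB driven transcription.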 To be noted: luminescence, 4.5 h, higher = more signal, called active from +8 up or from −8 down.
The target of assay [16] is Streptavidin (Streptomyces avidinii) (UniProt P22629). As to the kind of experiment: compounds binding control protein streptavidin – biophysical, small-molecule microarray, 635/667 nm fluorescence, artefact control for SMM compound annotation, primary screen (AID 1147).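 Note: signal reflects streptavidin binding to arrayed compounds as a control protein.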 As to conditions: higher = more signal.
Assay [17] can be described thus: probe aInhba binding on compound microarray – biochemical, small-molecule microarray, 635/667 nm fluorescence, primary screen (AID 1148).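 Note: score merges 667nm spot fluorescence with signal-to-noise for antibody binding to printed compounds.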 To be noted: higher = more signal.
Assay [18] concerns the target Torsin-1A (Homo sapiens) (UniProt O14656). As to the kind of experiment: TOR1A wild-type binding on microarray – cell lysate, small-molecule microarray, lysate, 635/667 nm, primary screen (AID 1149). As to conditions: COS7 hTOR1A-WT lysate, 635 nm fluorescence, higher = more signal.
Assay [19] has the same target. Put plainly: torsin A mutant lysate binding on microarrays – cell lysate, small-molecule microarray, COS7 lysate, 635/667 nm fluorescence, primary screen (AID 1150).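 Note: score pools 667 nm emission and signal to noise measuring lysate protein binding.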 As to conditions: COS7 hTOR1A mutant lysate, 635 nm fluorescence, higher = more signal.
The subject of assay [20] is Sonic hedgehog protein (Shh). As to the kind of experiment: Sonic hedgehog microarray binding compounds – biochemical, small-molecule microarray, 635/667 nm fluorescence, primary screen (AID 1151).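 Note: Shh protein binding to compounds spotted on small-molecule microarray slides; score combines spot fluorescence intensity with signal-to-noise across triplicate slides.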 As to conditions: 635 nm fluorescence, higher = more signal.

Calls of active or inactive are those of the source. Unless noted, the rule behind the calls is not given here.

Sequence of Fibroblast growth factor 2 (Homo sapiens) (P09038 whole entry, looked up): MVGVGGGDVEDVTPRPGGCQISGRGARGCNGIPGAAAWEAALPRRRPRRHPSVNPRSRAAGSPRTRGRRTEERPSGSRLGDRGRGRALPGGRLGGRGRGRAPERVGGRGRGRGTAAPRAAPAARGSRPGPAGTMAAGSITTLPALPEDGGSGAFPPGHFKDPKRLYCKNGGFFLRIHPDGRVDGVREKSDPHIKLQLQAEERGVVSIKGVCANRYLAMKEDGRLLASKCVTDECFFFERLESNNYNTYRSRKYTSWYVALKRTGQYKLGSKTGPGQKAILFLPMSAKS
Sequence of Follistatin (Homo sapiens) (P19883 whole entry, looked up): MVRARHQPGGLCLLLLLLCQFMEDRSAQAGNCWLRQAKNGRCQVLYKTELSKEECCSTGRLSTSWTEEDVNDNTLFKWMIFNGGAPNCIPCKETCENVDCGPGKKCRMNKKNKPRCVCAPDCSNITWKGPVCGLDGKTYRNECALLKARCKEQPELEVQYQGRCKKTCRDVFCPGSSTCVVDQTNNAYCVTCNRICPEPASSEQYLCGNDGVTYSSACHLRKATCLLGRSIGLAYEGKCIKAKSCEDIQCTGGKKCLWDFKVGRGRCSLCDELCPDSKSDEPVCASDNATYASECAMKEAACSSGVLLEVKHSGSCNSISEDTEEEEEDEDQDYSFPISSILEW
Sequence of Torsin-1A (Homo sapiens) (O14656 whole entry, looked up): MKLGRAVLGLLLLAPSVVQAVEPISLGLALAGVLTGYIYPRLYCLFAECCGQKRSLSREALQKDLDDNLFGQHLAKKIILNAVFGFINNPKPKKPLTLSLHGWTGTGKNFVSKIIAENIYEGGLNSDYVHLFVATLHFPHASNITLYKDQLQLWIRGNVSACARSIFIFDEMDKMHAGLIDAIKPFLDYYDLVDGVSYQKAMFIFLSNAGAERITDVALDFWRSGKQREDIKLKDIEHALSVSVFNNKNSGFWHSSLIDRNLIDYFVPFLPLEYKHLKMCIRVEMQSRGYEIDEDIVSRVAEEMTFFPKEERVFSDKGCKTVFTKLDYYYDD
Sequence of Luciferin 4-monooxygenase (Photinus pyralis) (P08659 whole entry, looked up): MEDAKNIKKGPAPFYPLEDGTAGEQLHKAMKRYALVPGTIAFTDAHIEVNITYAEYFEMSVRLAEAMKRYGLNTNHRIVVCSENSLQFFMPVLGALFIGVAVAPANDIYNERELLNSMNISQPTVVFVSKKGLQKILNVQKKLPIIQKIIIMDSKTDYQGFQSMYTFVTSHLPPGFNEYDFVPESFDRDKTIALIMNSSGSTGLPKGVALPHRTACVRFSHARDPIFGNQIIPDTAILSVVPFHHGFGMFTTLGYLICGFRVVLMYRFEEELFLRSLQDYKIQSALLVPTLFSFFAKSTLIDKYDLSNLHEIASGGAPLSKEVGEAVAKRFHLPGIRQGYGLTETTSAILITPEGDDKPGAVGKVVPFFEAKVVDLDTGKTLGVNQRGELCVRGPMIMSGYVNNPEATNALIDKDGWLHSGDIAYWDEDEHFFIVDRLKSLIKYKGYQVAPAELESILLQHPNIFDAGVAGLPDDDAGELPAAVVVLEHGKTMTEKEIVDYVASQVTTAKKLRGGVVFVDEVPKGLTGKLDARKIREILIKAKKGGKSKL
Sequence of Focal adhesion kinase 1 (Homo sapiens) (Q05397 whole entry, looked up): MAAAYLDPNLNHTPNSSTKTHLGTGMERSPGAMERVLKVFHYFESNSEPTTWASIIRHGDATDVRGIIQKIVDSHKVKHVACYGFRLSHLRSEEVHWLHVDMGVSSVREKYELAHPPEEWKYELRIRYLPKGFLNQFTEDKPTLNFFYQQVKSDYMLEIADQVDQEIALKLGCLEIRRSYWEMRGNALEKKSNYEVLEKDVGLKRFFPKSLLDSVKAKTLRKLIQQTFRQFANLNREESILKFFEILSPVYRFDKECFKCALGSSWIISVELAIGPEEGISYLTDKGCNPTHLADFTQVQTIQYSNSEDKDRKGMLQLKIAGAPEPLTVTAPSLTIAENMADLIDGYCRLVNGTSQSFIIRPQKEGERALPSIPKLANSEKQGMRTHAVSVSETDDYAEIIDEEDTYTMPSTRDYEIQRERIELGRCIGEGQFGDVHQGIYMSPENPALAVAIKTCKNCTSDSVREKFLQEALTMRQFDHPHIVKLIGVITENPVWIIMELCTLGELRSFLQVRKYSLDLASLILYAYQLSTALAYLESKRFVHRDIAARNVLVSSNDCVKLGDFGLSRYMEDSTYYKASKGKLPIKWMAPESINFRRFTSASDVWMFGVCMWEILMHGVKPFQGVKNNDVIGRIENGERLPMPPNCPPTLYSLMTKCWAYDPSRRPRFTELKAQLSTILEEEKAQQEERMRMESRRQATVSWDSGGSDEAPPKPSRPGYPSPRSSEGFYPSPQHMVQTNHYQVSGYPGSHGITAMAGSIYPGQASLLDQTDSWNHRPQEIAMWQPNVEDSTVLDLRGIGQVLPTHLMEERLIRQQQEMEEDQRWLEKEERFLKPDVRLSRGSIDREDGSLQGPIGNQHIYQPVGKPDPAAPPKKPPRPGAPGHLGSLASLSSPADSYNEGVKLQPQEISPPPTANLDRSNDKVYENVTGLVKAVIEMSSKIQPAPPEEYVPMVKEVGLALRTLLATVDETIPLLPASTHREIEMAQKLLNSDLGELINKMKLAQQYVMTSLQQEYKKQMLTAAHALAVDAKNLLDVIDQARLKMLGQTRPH
Sequence of Streptavidin (Streptomyces avidinii) (P22629 whole entry, looked up): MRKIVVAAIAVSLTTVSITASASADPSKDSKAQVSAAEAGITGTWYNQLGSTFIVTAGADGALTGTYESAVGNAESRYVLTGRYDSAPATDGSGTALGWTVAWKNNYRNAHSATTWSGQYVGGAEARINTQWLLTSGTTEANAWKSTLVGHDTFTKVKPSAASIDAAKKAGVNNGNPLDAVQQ

As to `O=C1O[C@@H](c2ccccc2)[C@@H](c2ccccc2)N2[C@@H](c3ccc(O)cc3)[C@]3(C(=O)Nc4ccc(C#CCCO)cc43)[C@@H](C(=O)Nc3nc4ccccc4s3)[C@H]12`, the composite z-score came to 0.709 in [1]; 1.23 in assay [2]; 0.31 in assay [3]; 0.682 in assay [4]; 1.25 in [5]; 1.01 in assay [6]. Moreover, the composite z-score in assay [8] was 0.531; in [9], 0.552; in assay [11], 0.106; in assay [16], 0.103; in assay [17], 0.0471; in assay [18] it was -0.363. Moreover, the composite z-score in [19] is 0.897; in assay [20] it was 0.756. Also, the z-score in assay [7] is -2.38; in assay [10], -0.155 (inactive); in assay [12], -0.486 (inactive); in assay [13] it was 0.422 (inactive); in assay [14], -0.195 (inactive); in assay [15] it was 1.93 (inactive).
In the case of `COCCOC(=O)N1C(=O)[C@@]2(c3cc(C#CC4=CCCCC4)ccc31)[C@H](c1ccc(O)cc1)N1[C@H](c3ccccc3)[C@H](c3ccccc3)OC(=O)[C@H]1[C@@H]2C(=O)Nc1nc2ccccc2s1`, the composite z-score in [1] is 0.494; in assay [2], 1.21; in assay [3], 0.822; in assay [4], 0.93; in [5] it was 0.862; in [6], 1.08. Further, the composite z-score in [8] is 1.52; in [9], 0.657; in assay [11], 0.365; in assay [16], 1.18; in assay [17], 0.52; in [18], 0.776. For the same molecule, the composite z-score was 0.89 in assay [19] and 1.73 in [20]. Besides, the z-score in assay [7] was -1.94; in [10] it was -0.946 (inactive); in assay [12], -0.799 (inactive); in assay [13] it was -0.424 (inactive); in [14], 0.476 (inactive); in [15], 2.17 (inactive).
Turning to `CC(C)C(O)C1C=CC2C(=O)N(C)C(=O)C2N1Nc1ccccc1` (stereo not given), the composite z-score in [1] came to 0.932; in assay [2] it was 1.14; in assay [3] it was 0.746; in assay [4] it was 0.78; in assay [5] it was 0.828; in [6], 0.0704. For the same molecule, the composite z-score is -0.241 in assay [8]; 1.23 in [9]; 0.361 in assay [11]; 0.53 in assay [16]; 0.85 in assay [17]; 0.378 in [18]. In addition, the composite z-score in [19] is 0.597; in assay [20], -0.361. Besides, the z-score was -0.219 in assay [7]; -0.968 (inactive) in assay [10]; 1.03 (inactive) in [12]; -1.04 (inactive) in [13]; 0.0535 (inactive) in [14]; -0.0784 (inactive) in assay [15].
In the case of `CCCN1C(=O)[C@]2(Cc3ccccc3)N=C(c3ccc(OCCCO)cc3)O[C@@H]2c2ccccc21`, the composite z-score was determined as 1.9 in [1]; 1.22 in assay [2]; 0.0605 in assay [3]; 0.962 in [4]; 1.46 in assay [5]; 1.63 in [6]. The composite z-score in assay [8] is 0.951; in assay [9] it was 0.751; in assay [11], 1.19; in [16], 0.501; in [17], 0.872; in assay [18], 0.317. In addition, the composite z-score in [19] was 0.773; in [20] it was 1.84. In addition, the z-score in assay [7] was 1.44; in assay [10], -4.12 (inactive); in [12], -5.27 (inactive); in assay [13], -0.204 (inactive); in [14], 1.04 (inactive); in assay [15], -1.11 (inactive).
Take `C=CCOC(=O)[C@H]1[C@@H]2C(=O)O[C@@H](c3ccccc3)[C@@H](c3ccccc3)N2[C@@H](c2ccc(OCCOC(=O)[C@H]3C[C@H]4C(=O)N[C@@H](Cc5ccccc5)C(=O)N4[C@H]3c3cccc(OCCO)c3)cc2)[C@]12C(=O)Nc1ccc(I)cc12`: the composite z-score was determined as 2.34 in assay [1]; 1.16 in [2]; 0.41 in assay [3]; 0.948 in assay [4]; 1.2 in assay [5]; 1.71 in assay [6]. Moreover, the composite z-score in [8] is 1.35; in assay [9] it was 0.324; in assay [11], 0.971; in assay [16], 0.309; in assay [17] it was -0.0112; in assay [18], 0.703. The composite z-score in [19] is 0.815; in assay [20] it was 2.16. Moreover, the z-score was -1.41 in assay [7]; -0.65 (inactive) in assay [10]; -0.441 (inactive) in assay [12]; -0.283 (inactive) in [13]; 0.688 (inactive) in assay [14]; 0.144 (inactive) in [15].
